Compounds with a hit are over-represented: about 7.3% of the library has one in this group of screens.
NPC1 promoter act = qHTS Assay for NPC1 Promoter Activators; Huh7 NPC1 promoter luciferase reporter, 24 h; Potency, µM (highest dose often 9.22 µM), hits mostly activators; hit rate 2.4% among 320,000; note: nearly all actives have a fitted effect of over 60% in size
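In 1536-well qHTS, Huh7 cells harboring an NPC1 promoter–luciferase construct received compound for 24 h; activation was quantified by luminescence following luciferase reagent addition.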
p53 reactivator = qHTS assay for re-activators of p53 using a Luc reporter. H1299 p53-A138V BP100-luciferase reporter, luminescence, 24 h. Potency, µM (doses to about 92.2 µM), actives largely listed as activators. hit rate 0.063% among 320,000. AID 504706, 2011; note: nearly all actives have a fitted effect of over 45% in size
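p53-null H1299 cells stably carrying temperature-sensitive p53-A138V and a BP100-luciferase reporter were pinned with compounds (4-point, 1:5 series) and held 24 hrs at 37 deg C. Luminescence was read 10 min after detection reagent.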
Rab9 prom act = qHTS Assay for Rab9 Promoter Activators. Huh7 Rab9 promoter-luciferase reporter, luminescence, 24 h. Potency, µM (titrated, usually from 9.22 µM), hits mostly activators. hit rate 2.8% among 320,000. AID 485297, 2010; note: nearly all actives have a fitted effect of over 60% in size
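Cell-based reporter: Huh7 stable for Rab9 promoter-driven luciferase, plated in reduced-serum medium with 10% FBS at 1500 cells/well, compound-treated 24 h at 37 °C, luminescence read after 10 min reagent.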
SMN2 splice enh = qHTS Assay for Enhancers of SMN2 Splice Variant Expression; HEK293 SMN2-luciferase splicing reporter, luminescence, 30-36 h; hit rate 2.8% among 210,000; Potency, µM (titrated, usually from 46.1 µM), hits mostly activators; note: nearly all actives have a fitted effect of over 55% in size
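qHTS luciferase splicing reporter: luminescence rises when SMN2 exon 7 is included in transfected HEK293 cells. Compound exposure lasted 30-36 h at 37C, with 4.5 mM final sodium butyrate as control, followed by a ONE-Glo read.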
ELG1 genotoxic = qHTS screen for small molecules that induce genotoxicity in human embryonic kidney (HEK293T) cells expressing luciferase-tagged ELG1 | HEK293T ELG1-luciferase reporter, luminescence, 16 h | Potency, µM (doses to about 46 µM), hits mostly activators | hit rate 1.3% among 330,000; note: nearly all actives have a fitted effect of over 60% in size
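Genotoxic stress is detected as increased luminescence from luciferase-tagged ELG1 in HEK293T cells, measured with ONE-Glo after a 16 hr treatment at 37 °C.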
FLuc modulator = qHTS profiling assay for firefly luciferase inhibitor/activator using purifed enzyme and Km concentrations of substrates (counterscreen for miR-21 project); AID 588342, 2011; Potency, µM (titrated, usually from 57.5 µM), usual class: inhibitors; Luciferin 4-monooxygenase (Photinus pyralis), P08659; purified FLuc, Km substrates, luminescence inhibition; hit rate 6.9% among 360,000; note: nearly all actives have a fitted effect of over 55% in size
Target sequence (P08659 whole entry, looked up): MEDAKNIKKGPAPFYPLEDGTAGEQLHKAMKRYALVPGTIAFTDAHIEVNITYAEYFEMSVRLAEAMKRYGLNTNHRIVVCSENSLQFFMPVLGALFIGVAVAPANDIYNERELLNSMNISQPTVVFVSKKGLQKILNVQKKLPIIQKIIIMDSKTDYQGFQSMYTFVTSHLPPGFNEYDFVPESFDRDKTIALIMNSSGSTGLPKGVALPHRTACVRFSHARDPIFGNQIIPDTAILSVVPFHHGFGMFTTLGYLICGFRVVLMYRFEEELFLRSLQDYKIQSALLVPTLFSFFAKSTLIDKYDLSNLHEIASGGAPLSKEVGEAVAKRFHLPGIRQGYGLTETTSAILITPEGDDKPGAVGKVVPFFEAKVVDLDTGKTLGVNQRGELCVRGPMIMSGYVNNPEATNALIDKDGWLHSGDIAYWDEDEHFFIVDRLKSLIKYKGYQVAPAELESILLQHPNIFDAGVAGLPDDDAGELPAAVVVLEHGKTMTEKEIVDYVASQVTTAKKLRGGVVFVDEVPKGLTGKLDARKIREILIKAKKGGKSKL
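Purified P. pyralis luciferase (10nM final) with 10uM D-luciferin and 10uM ATP (Km levels) in 50mM Tris acetate pH 7.5, 10mM Mg acetate, 0.01% Tween-20, 0.05% BSA; qHTS 6-point titration, ~60 µM downward; luminescence read.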
Numbers stand for hits; [ ] = remark or other dose. Calls come from the whole dose curve; as a rule, active = well fitted curve in the direction sought with a large enough effect; inconclusive = small, poorly fitted or top-dose-only effect, or another doubt; inactive = no such curve, though single readings can be large; an effect the other way counts as inactive or inconclusive.

CC(=O)c1ccc(-c2ccc(C(=O)N3CCCc4ccccc43)o2)cc1 was read as NPC1 promoter act inactive, p53 reactivator inactive, Rab9 prom act inactive, SMN2 splice enh inconclusive, ELG1 genotoxic inactive and FLuc modulator inconclusive.
For CCCCc1nn2c(=O)cc(COC(=O)c3cccc(NC(=O)CCc4ccccc4)c3)nc2s1 the results were FLuc modulator inactive.
Screening Cc1cccc(-n2ncc3c(NCCCO)ncnc32)c1 returned NPC1 promoter act 2.5µM, p53 reactivator inconclusive, Rab9 prom act 1.1µM, SMN2 splice enh 11µM, ELG1 genotoxic 3.7µM and FLuc modulator 6.7µM.
For O=C1O/C(=C/c2ccccc2)N=C1c1ccccc1 the results were NPC1 promoter act inactive, p53 reactivator inactive, Rab9 prom act inactive, SMN2 splice enh inactive, ELG1 genotoxic inactive and FLuc modulator 2.69µM.
O=C(CNC(=O)C1CCCCC1)Nc1ccc(F)c(Cl)c1 was read as NPC1 promoter act inactive, p53 reactivator inactive, Rab9 prom act inactive, SMN2 splice enh 18µM, ELG1 genotoxic inactive and FLuc modulator inactive.
Screening CCCc1nnc(NC(=O)c2cc3ccccc3oc2=O)s1 returned NPC1 promoter act inactive, p53 reactivator inactive, Rab9 prom act inactive, SMN2 splice enh inactive, ELG1 genotoxic inactive and FLuc modulator inactive[2.3 µM].
For O=c1nc2c(O)cccn2c2c1c(=O)[nH]c1ccccc12 the results were NPC1 promoter act inactive, p53 reactivator inactive, Rab9 prom act inactive, ELG1 genotoxic inactive and FLuc modulator inactive.
Screening O=C1OCc2cc(NC(=O)C34CC5CC(CC(C5)C3)C4)ccc21 returned NPC1 promoter act inactive, p53 reactivator inactive, Rab9 prom act inactive, SMN2 splice enh inactive, ELG1 genotoxic inactive and FLuc modulator inconclusive.
For CCOc1ccc(-c2cc(CCCC(=O)NCCc3ccc(OCC)c(OCC)c3)no2)cc1 the results were SMN2 splice enh inactive and FLuc modulator 9.5µM.
NC(=O)C1CCCN(C(=O)c2ccc(S(=O)(=O)N3CCCCCC3)cc2)C1 (stereo not drawn) was read as NPC1 promoter act inactive, p53 reactivator inactive, Rab9 prom act inactive, ELG1 genotoxic inactive and FLuc modulator inactive.
CCN1C(=O)c2ccc(C(=O)Nc3ncc(C)s3)cc2C1=O was read as NPC1 promoter act inactive, p53 reactivator inactive, Rab9 prom act inconclusive, SMN2 splice enh inactive, ELG1 genotoxic inconclusive and FLuc modulator 1.7µM.
Screening Cc1ccc(C(=O)NC(=S)N2CCN(c3ccc([N+](=O)[O-])cc3)CC2)cc1 returned NPC1 promoter act inactive, p53 reactivator inactive, Rab9 prom act inactive, SMN2 splice enh inactive, ELG1 genotoxic inactive and FLuc modulator inactive.
Screening Cc1ccc(N2C(=O)c3ccc(N)cc3C2=O)cc1 returned NPC1 promoter act 3.5µM, p53 reactivator inconclusive, Rab9 prom act 4µM, ELG1 genotoxic 3.7µM and FLuc modulator 7.6µM.
`O=C(NC1=NCCS1)c1cc(Cl)ccc1Cl` gave NPC1 promoter act inactive, Rab9 prom act inactive, ELG1 genotoxic inactive and FLuc modulator inactive.
Screening Cc1ccc(OCCn2cnc3ccccc3c2=O)c([N+](=O)[O-])c1 returned NPC1 promoter act 2.82µM, p53 reactivator inactive, Rab9 prom act 1.78µM, SMN2 splice enh 15.8µM, ELG1 genotoxic inconclusive and FLuc modulator inconclusive.
`COCCOC(=O)c1[nH]c2c(c1C)C(=O)C(C(=O)OC)C(C)C2` (stereo not drawn) gave NPC1 promoter act inconclusive, p53 reactivator inconclusive, Rab9 prom act 3.5µM, SMN2 splice enh 11µM, ELG1 genotoxic 16µM and FLuc modulator 9.5µM.
CCN1C(=O)/C(=C/c2ccc(N3CCCC3)cc2)NC1=S was read as NPC1 promoter act inactive, p53 reactivator inconclusive, Rab9 prom act inactive, SMN2 splice enh inactive, ELG1 genotoxic inactive and FLuc modulator 19µM.
Screening O=C(N/N=C/c1cccc(Oc2ccccc2)c1)c1cccc(O)c1 returned NPC1 promoter act inactive, p53 reactivator inactive, Rab9 prom act inactive, ELG1 genotoxic inactive and FLuc modulator 16.9µM.
`Cc1cccc(NC(=O)C(Cc2ccccc2)n2cccc2)c1C` (stereo not drawn) gave SMN2 splice enh inactive and FLuc modulator inactive.
`O=C(c1ccc(-c2ccccc2Cl)o1)N1CCC1` gave NPC1 promoter act inconclusive, p53 reactivator inactive, Rab9 prom act inconclusive, ELG1 genotoxic inconclusive and FLuc modulator 16.9µM.
For CC(C)/C(=N/[N+](C)(C)C)c1ccccc1 the results were SMN2 splice enh inactive[9.22 µM].
Screening O=C(Nc1cccc(C(F)(F)F)c1)Nc1ccc2snnc2c1 returned SMN2 splice enh inactive and FLuc modulator inactive.
Screening CC(C)C[C@@H](CC(=O)N[C@H](CC(=O)N[C@@H]1CCCC[C@H]1C(=O)N[C@H](CC(=O)N[C@@H](CCC(=O)O)CC(=O)O)Cc1c[nH]c2ccccc12)C(C)C)NC(=O)[C@@H]1CNCC[C@H]1N returned SMN2 splice enh inactive.
For CCc1nn(CC(=O)N2CCN(c3cccc(Cl)c3)CC2)c(=O)c2cc3sccc3n12 the results were SMN2 splice enh inactive and FLuc modulator inactive.
For COc1ccc(C)cc1NC(=O)c1cc2ccccc2o1 the results were NPC1 promoter act inactive, p53 reactivator inconclusive, Rab9 prom act inactive, SMN2 splice enh inactive, ELG1 genotoxic inactive and FLuc modulator 15µM.
CCCNC(=O)C1CC(=O)N(c2ccc(OCc3ccc(F)cc3)cc2)C1 (stereo not drawn) was read as NPC1 promoter act 0.631µM, p53 reactivator inconclusive, Rab9 prom act 0.891µM, ELG1 genotoxic 6.51µM and FLuc modulator 4.78µM.
Cc1ccc(NC(=O)c2c(NC(=O)c3ccccc3)sc3c2CCC3)cc1 was read as SMN2 splice enh inactive and FLuc modulator inconclusive.
`CC(C)N(C(=O)Cn1cc(SCC(=O)Nc2ccccc2C(F)(F)F)c2ccccc21)C(C)C` gave FLuc modulator inactive.
For Cn1c(=O)c2c(nc(SCC(=O)Nc3ccccc3F)n2Cc2ccccc2F)n(C)c1=O the results were SMN2 splice enh inactive and FLuc modulator inactive.
COC(=O)N1C(C)=Cc2ccccc2C1CC(C)=O (stereo not drawn) was read as SMN2 splice enh inactive.
`Cc1cccc(NC(=O)[C@@H]2CCCN2C(=O)OC(C)(C)C)c1C` gave NPC1 promoter act inactive, p53 reactivator inactive, Rab9 prom act inactive, ELG1 genotoxic inactive and FLuc modulator inactive.
CCOC(=O)c1cc(C)n(CC2CCC(C(=O)Nc3cc(OC)cc(OC)c3)CC2)c1C (stereo not drawn) was read as FLuc modulator inactive.
Screening Cc1ccc(/C=N/N=C/c2ccc(C)cc2)cc1 returned NPC1 promoter act inconclusive, p53 reactivator inactive, Rab9 prom act inconclusive, SMN2 splice enh inconclusive, ELG1 genotoxic 21µM and FLuc modulator 2.4µM.
`CCc1ccc(/C=N/NC(=O)c2ccccn2)cc1` gave NPC1 promoter act 0.45µM, p53 reactivator inactive, Rab9 prom act 0.13µM, ELG1 genotoxic inconclusive and FLuc modulator 0.48µM.

High-throughput results from PubChem BioAssay.
